Compounds with a hit are over-represented: about 2.1% of the library has one in this group of screens.
HIV Env fusion: inhibitors of HIV-1 Env-driven cell-cell fusion, primary screen, HeLa-JRFL effector, CEM21 target cells, luciferase | inhibition, % at 12.3 µM | 360,000 compounds, 1.1% hits | AID 651610, 2012;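 active = mean replicate inhibition score of at least 50 and every replicate individually at or above 50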
aDG glyco up: activators of alpha-DG glycosylation, primary screen, uHTS, Pro5-aDG cells, AlphaScreen. 360,000 compounds, 0.22% hits. activation, % at 10 µM. AID 624168, 2012. alpha-DG glycosylation AlphaScreen (IIH6); 0% Pro5, 100% B10-LARGE cell signal;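 active = activation of at least 8% versus controls, or a plate z-score of at least 8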;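 note: Pro5 are CHO cells carrying HIG-tagged alpha-DG that lacks glycosylation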
COUP-TFII inh: NR2F2 transcriptional activity inhibitors, primary screen, cell-based, luciferase reporter, HEK293T, luminescence. COUP transcription factor 2 (Homo sapiens), P24468. HEK293T NGFI-A luciferase reporter. inhibition, % at 8.6 µM. 370,000 compounds, 0.7% hits;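 active = inhibition above a per-plate cutoff, mean inhibition of test wells between control levels plus 3 SD, cut at about 38% in these data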;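 note: cells cotransfected with COUP-TFII expression vector driving the NGFI-A reporter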
Target sequence (P24468 whole entry, looked up): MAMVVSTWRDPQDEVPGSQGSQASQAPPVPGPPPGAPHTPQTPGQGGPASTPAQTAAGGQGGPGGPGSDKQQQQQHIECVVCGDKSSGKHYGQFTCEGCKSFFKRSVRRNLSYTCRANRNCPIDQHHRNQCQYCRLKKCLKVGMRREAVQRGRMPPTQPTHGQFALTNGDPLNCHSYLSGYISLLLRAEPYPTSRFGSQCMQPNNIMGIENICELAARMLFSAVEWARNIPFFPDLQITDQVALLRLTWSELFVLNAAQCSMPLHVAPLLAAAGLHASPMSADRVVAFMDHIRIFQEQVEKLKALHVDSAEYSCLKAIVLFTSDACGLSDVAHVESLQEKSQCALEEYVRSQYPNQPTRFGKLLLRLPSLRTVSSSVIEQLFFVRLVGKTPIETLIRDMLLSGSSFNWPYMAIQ
Gli-Sufu antag: Gli-Sufu pathway antagonists, primary screen, luciferase luminescence, Sufu-KO-LIGHT cells, uHTS. Sufu-KO-LIGHT fibroblasts, Gli luciferase reporter luminescence. inhibition, % at 5 µM. 340,000 compounds, 0.74% hits. AID 588413, 2011;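 active = inhibition above about 55%, limit read from the data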
GalR3 antag: GalR3 antagonists in HEK293 cells, primary screen, cell-based, fluorescence readout; Galanin receptor type 3 (Homo sapiens), O60755; HEK293 GalR3-CNG cAMP membrane potential fluorescence; galR3 body fused to GalR1 C-terminus; inhibition, % at 3 µM; 360,000 compounds, 0.44% hits; AID 651719, 2012;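 active = inhibition above the screen-wide average plus 3 SD, cut at about 13% in these data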;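 note: forskolin and galanin both at EC90 stimulate the cells; cAMP rise reported by CNG channel membrane potential dye signal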
Target sequence (O60755 1-299 limits assumed): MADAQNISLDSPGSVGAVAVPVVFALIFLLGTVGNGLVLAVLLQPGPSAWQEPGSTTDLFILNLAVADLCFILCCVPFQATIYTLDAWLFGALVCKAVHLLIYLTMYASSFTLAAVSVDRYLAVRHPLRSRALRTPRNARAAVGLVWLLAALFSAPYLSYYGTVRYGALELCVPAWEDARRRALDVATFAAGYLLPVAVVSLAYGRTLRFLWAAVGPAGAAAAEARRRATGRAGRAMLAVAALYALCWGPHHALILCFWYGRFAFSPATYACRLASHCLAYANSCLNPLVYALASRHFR
Gli-Sufu confirm: Gli-SUFU pathway antagonists, confirmation, single concentration, luciferase luminescence, Sufu-KO-LIGHT cells; shares compounds with Gli-Sufu antag; Gli luciferase reporter; inhibition, % at 5 µM; 2,500 compounds, 40% hits; AID 602428, 2012;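 active = mean inhibition at 5 µM reaching about 45%, limit read from the data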
SufuKO cytotox: cytotoxicity in Sufu-KO-LIGHT cells, confirmation, cytotoxicity control for Gli-SUFU antagonist project, cell-based, ATP luminescence, single concentration; shares compounds with Gli-Sufu antag; cytotoxicity, % at 5 µM; 2,500 compounds, 32% hits; AID 651994, 2013;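 active = mean cytotoxicity at 5 µM above about 25%, limit read from the data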;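 note: cells exposed to compound overnight for roughly 16 to 18 hours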
Wnt3a counter: Wnt3a reporter signal inhibition, confirmation, counter-screen for Gli-SUFU antagonist project, Wnt-LIGHT cells, luminescence, single concentration; shares compounds with Gli-Sufu antag; Wnt3a-driven luciferase reporter; inhibition, % at 6.25 µM; 2,500 compounds, 20% hits;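 active = mean inhibition above about 25%, limit read from the data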
Large screens that a line does not name were inactive (follow-up assays come after a bar, where shown).

NC(=O)c1ccc(NC(=O)c2ccc(CN3CCOCC3)cc2)cc1	none
NC(=O)CC(NC(=O)c1ccc(Br)cc1)c1ccc(N2CCCCCCC2)c([N+](=O)[O-])c1 (stereo not given)	Gli-Sufu antag 60 | Gli-Sufu confirm inactive | SufuKO cytotox inactive | Wnt3a counter inactive
COc1ccc(C(CCN(Cc2ccc(OC)c(OC)c2)C(C)=O)c2ccccc2)cc1 (stereo not given)	Gli-Sufu antag 57 | Gli-Sufu confirm inactive | SufuKO cytotox inactive | Wnt3a counter inactive
CCN(CC)CCNC(=O)c1cc(-c2cccnc2)nc2ccc(S(=O)(=O)N3CCC(C)CC3)cc12	none
C[C@@H]1CN([C@H](C)CO)C(=O)CCCn2cc(nn2)CO[C@H]1CN(C)C	none (no result: aDG glyco up, COUP-TFII inh, Gli-Sufu antag, GalR3 antag)
O=C(NCc1cc(F)cc(F)c1)[C@H]1[C@H](CO)[C@H]2Cn3c(cccc3=O)[C@@H]1N2	none (no result: aDG glyco up, COUP-TFII inh, Gli-Sufu antag, GalR3 antag)
CCCC(=O)Nc1ccc2c(c1)C(=O)N(C)[C@H]1CC[C@H](CC(=O)NCCOC)O[C@H]1CO2	none (no result: aDG glyco up, COUP-TFII inh, Gli-Sufu antag, GalR3 antag)
Cc1cc(C)cc(-n2ncc3c2CCCC3NC(=O)CN2CCCC2=O)c1 (stereo not given)	none
CCOc1ccc(N=Cc2ccc(N(C)C)cc2)c(O)c1	none (no result: HIV Env fusion, COUP-TFII inh, Gli-Sufu antag, GalR3 antag)
CCCCC(=O)Nc1cc([N+](=O)[O-])ccc1Cl	Gli-Sufu antag 92.4 | Gli-Sufu confirm inactive | SufuKO cytotox inactive | Wnt3a counter 32.6
CNC[C@@H]1Oc2ccc(NC(=O)C3CC3)cc2CC(=O)N([C@H](C)CO)C[C@H]1C	none (no result: aDG glyco up, COUP-TFII inh, Gli-Sufu antag, GalR3 antag)
CCOC(=O)c1ccccc1NC(=O)C(C)Oc1ccccc1 (stereo not given)	none
C[C@@H]1CN([C@@H](C)CO)C(=O)Cc2cc(NC(=O)Nc3ccc(C(F)(F)F)cc3)ccc2O[C@@H]1CN(C)C(=O)Nc1ccccc1	none (no result: aDG glyco up, COUP-TFII inh, Gli-Sufu antag, GalR3 antag)
C=CCn1nc([N+](=O)[O-])nc1Sc1cccc2cccnc12	Gli-Sufu antag 68 (no result: HIV Env fusion, COUP-TFII inh, GalR3 antag) | Gli-Sufu confirm 48 | SufuKO cytotox inactive | Wnt3a counter inactive
COc1ccc(N/C(N)=N/c2nc(CSc3nnc(C)s3)cc(=O)[nH]2)cc1	none
COc1ccc(CNC(=O)CN2CCC(NC(=O)c3ccc(OC)cc3)CC2)cc1	Gli-Sufu antag 62 | Gli-Sufu confirm inactive | SufuKO cytotox inactive | Wnt3a counter inactive
CCCc1cn(CC[C@@H]2CC[C@@H](NC(=O)C3CCC3)[C@H](CO)O2)nn1	none (no result: aDG glyco up, COUP-TFII inh, Gli-Sufu antag, GalR3 antag)
Cc1ccc(-c2nnc(N3CCC(C)CC3)c3ccccc23)cc1C	none | Gli-Sufu confirm inactive | SufuKO cytotox inactive | Wnt3a counter 26.7
COC(=O)c1ccc(CSc2ccc3nnc(-c4ccc(F)cc4)n3n2)o1	none
CCOC(=O)c1ccccc1NC(=O)Nc1ccc(OC)c(OC)c1	Gli-Sufu antag 62 | Gli-Sufu confirm inactive | SufuKO cytotox inactive | Wnt3a counter inactive
CC(C)Oc1ccccc1C1CC(=O)Nc2cc3c(cc21)OCCO3 (stereo not given)	none | Gli-Sufu confirm 60 | SufuKO cytotox 59 | Wnt3a counter inactive
Cc1cccc(CN(C)C[C@H]2OCc3cn(nn3)CCCC(=O)N([C@H](C)CO)C[C@H]2C)c1	none (no result: aDG glyco up, COUP-TFII inh, Gli-Sufu antag, GalR3 antag)
CCC(=O)N1CCc2cc(S(=O)(=O)CCC(=O)Nc3ccc(C(C)=O)cc3)ccc21	Gli-Sufu antag 59 | Gli-Sufu confirm inactive | SufuKO cytotox inactive | Wnt3a counter inactive
CSc1ccc(C2(O)Cc3cccc[n+]3C2c2ccccc2)cc1 (stereo not given)	Gli-Sufu antag 56 | Gli-Sufu confirm inactive | SufuKO cytotox inactive | Wnt3a counter inactive
COc1ccc(C)cc1-n1nnnc1SCc1cc(=O)n2cc(C)ccc2n1	Gli-Sufu antag 57.9 (no result: HIV Env fusion) | Gli-Sufu confirm 57.0 | SufuKO cytotox 36.6 | Wnt3a counter inactive
N#C/C(=C(/O)c1ccc([N+](=O)[O-])s1)c1nc2ccccc2[nH]1	HIV Env fusion inconclusive | Gli-Sufu confirm 59 | SufuKO cytotox inactive | Wnt3a counter 33
C[C@H]1CN([C@@H](C)CO)C(=O)c2cccc(N(C)C)c2O[C@@H]1CN(C)Cc1ccncc1	none (no result: aDG glyco up, COUP-TFII inh, Gli-Sufu antag, GalR3 antag)
O=c1n(-c2ccccc2)c(=O)n2n1CC(COc1ccccc1)=C1[C@@H](CCc3ccccc3)OB(O)C[C@@H]12	none (no result: aDG glyco up, COUP-TFII inh, Gli-Sufu antag, GalR3 antag)
Cc1ccc(-c2csc(NCCc3nc4cc(Cl)c(Cl)cc4n3CCCO)n2)cc1	Gli-Sufu antag 57 | Gli-Sufu confirm inactive | SufuKO cytotox 35 | Wnt3a counter inactive
Cc1ccc(CN2C3=NCCCN3c3ccccc32)cc1	none (no result: HIV Env fusion)
Cc1noc(C)c1S(=O)(=O)Nc1ccc2c(c1)C(=O)N([C@H](C)CO)C[C@@H](C)[C@@H](CN(C)Cc1ccncc1)O2	none (no result: aDG glyco up, COUP-TFII inh, Gli-Sufu antag, GalR3 antag)
O=C(Cn1nc(C(=O)O)c2ccccc2c1=O)Nc1ccccc1C(F)(F)F	Gli-Sufu antag 79 | Gli-Sufu confirm inactive | SufuKO cytotox inactive | Wnt3a counter inactive
C[C@@H]1CN([C@@H](C)CO)C(=O)Cc2cc(NC(=O)Nc3ccccc3)ccc2O[C@H]1CN(C)C(=O)Nc1cccc2ccccc12	none (no result: aDG glyco up, COUP-TFII inh, Gli-Sufu antag, GalR3 antag)
CN(C)C1=NC[C@H](Cc2ccccc2)N1CCCCc1ccccc1	none | Gli-Sufu confirm inactive | SufuKO cytotox 29 | Wnt3a counter inactive
CN1/C(=C/C(=O)C2CCC2)Sc2ccccc21	none (no result: HIV Env fusion)
CNc1nc(NCc2ccccc2)c2ccccc2n1	Gli-Sufu antag 56.7 | Gli-Sufu confirm inactive | SufuKO cytotox inactive | Wnt3a counter inactive
COc1cc(Br)cc(/C=N/N(CCO)C2=NS(=O)(=O)c3ccccc32)c1OC	Gli-Sufu antag 64 | Gli-Sufu confirm inactive | SufuKO cytotox inactive | Wnt3a counter inactive
CC(=Nc1ccc(C)cc1C)c1sc2ccccc2c1O	none
O=C(Nc1cccc(Cl)c1)N[C@H]1CC[C@H](CCNC(=O)C2CCCCC2)O[C@H]1CO	none (no result: aDG glyco up, COUP-TFII inh, Gli-Sufu antag, GalR3 antag)

Assay outcomes: PubChem, several laboratories
